Experimental data from PMC7862700, “An all-to-all approach to the identification of sequence-specific readers for epigenetic DNA modifications on cytosine”.

biological target: T1, FLI1 (Homo sapiens, UniProt Q01543 1-452); experiment: DAPPL (digital affinity profiling via proximity ligation, sequencing); 10 mM Tris-HCl pH 7.5, 50 mM NaCl, 1 mM DTT, 4% glycerol, room temperature, 30 min; GST-TFs on glutathione beads, 16-mer random dsDNA library, 0.1% formaldehyde crosslink after washing; high values mean tight binding; conditions: protein: recombinant; tags: N-terminal GST; dsDNA, one strand shown
T1 sequence: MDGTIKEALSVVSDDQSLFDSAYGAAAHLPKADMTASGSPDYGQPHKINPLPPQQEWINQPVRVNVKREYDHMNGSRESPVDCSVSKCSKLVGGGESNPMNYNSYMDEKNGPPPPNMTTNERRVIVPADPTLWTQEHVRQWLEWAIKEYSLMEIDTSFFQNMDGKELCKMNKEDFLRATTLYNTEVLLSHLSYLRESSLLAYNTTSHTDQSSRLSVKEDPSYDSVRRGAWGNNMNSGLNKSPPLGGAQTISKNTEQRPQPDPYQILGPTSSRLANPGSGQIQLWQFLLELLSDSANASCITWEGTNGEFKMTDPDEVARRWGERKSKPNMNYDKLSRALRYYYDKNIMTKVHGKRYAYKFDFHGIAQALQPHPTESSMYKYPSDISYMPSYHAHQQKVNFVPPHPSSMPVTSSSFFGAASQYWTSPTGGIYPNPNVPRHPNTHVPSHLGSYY
Procedure, shortened: (§1)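 A tag-only sample was pooled with DNA-barcoded human transcription factors that had been expressed in yeast as GST fusions and captured on glutathione beads. The pools were incubated for 30 min at room temperature with 200 nmole of a random double-stranded 16-mer DNA library in Tris/NaCl/DTT/glycerol buffer, then washed, crosslinked with 0.1% formaldehyde, proximity-ligated (BsaI/T4 ligase, 1 h, 37 °C), PCR-amplified and sequenced on an Illumina NextSeq500. Binding signal is each hexamer's read frequency for a factor divided by its frequency for the tag-only sample.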

| Sequence | binding signal |
| --- | --- |
| TTTTCC | 1.9 fold enrichment (6-mer frequency, TF over GST control) |
| CGATTA | 1.15 fold enrichment (6-mer frequency, TF over GST control) |
| TATTTT | 1.3 fold enrichment (6-mer frequency, TF over GST control) |
| TCCTCG | 1.6 fold enrichment (6-mer frequency, TF over GST control) |
| GTTGCT | 1.34 fold enrichment (6-mer frequency, TF over GST control) |
| TCCGCC | 1.57 fold enrichment (6-mer frequency, TF over GST control) |
| TCTCTG | 1.67 fold enrichment (6-mer frequency, TF over GST control) |
| TTTAAC | 1.18 fold enrichment (6-mer frequency, TF over GST control) |
| ATTGCA | 1.17 fold enrichment (6-mer frequency, TF over GST control) |
| ACGTCT | 1.13 fold enrichment (6-mer frequency, TF over GST control) |
| TCTACT | 1.27 fold enrichment (6-mer frequency, TF over GST control) |
| TCATCC | 1.4 fold enrichment (6-mer frequency, TF over GST control) |
| TATCGA | 1.36 fold enrichment (6-mer frequency, TF over GST control) |
| CTACTC | 1.42 fold enrichment (6-mer frequency, TF over GST control) |
| AATTAC | 1.24 fold enrichment (6-mer frequency, TF over GST control) |
| TCTGGC | 1.36 fold enrichment (6-mer frequency, TF over GST control) |
| CCCGAC | 1.31 fold enrichment (6-mer frequency, TF over GST control) |
| CAAGAT | 1.04 fold enrichment (6-mer frequency, TF over GST control) |
| TTAGCA | 1.21 fold enrichment (6-mer frequency, TF over GST control) |
| CATTTG | 1.23 fold enrichment (6-mer frequency, TF over GST control) |

| Sequence | binding signal |
| --- | --- |
| TCTTCT | 1.3 fold enrichment (6-mer frequency, TF over GST control) |
| AATCCT | 1.46 fold enrichment (6-mer frequency, TF over GST control) |
| CCCCCT | 1.22 fold enrichment (6-mer frequency, TF over GST control) |
| ACATCC | 2.58 fold enrichment (6-mer frequency, TF over GST control) |
| TTTTGT | 1.35 fold enrichment (6-mer frequency, TF over GST control) |
| ACATAA | 1.01 fold enrichment (6-mer frequency, TF over GST control) |
| TTCTCG | 1.51 fold enrichment (6-mer frequency, TF over GST control) |
| AAATCT | 1.28 fold enrichment (6-mer frequency, TF over GST control) |
| TTCTCC | 1.42 fold enrichment (6-mer frequency, TF over GST control) |
| CTTGCG | 1.44 fold enrichment (6-mer frequency, TF over GST control) |
| ACGTTC | 1.31 fold enrichment (6-mer frequency, TF over GST control) |
| AATTAA | 1.26 fold enrichment (6-mer frequency, TF over GST control) |
| GTTCCT | 1.73 fold enrichment (6-mer frequency, TF over GST control) |
| ACTTAT | 1.4 fold enrichment (6-mer frequency, TF over GST control) |
| AATTTA | 1.17 fold enrichment (6-mer frequency, TF over GST control) |
| CACGAT | 1.4 fold enrichment (6-mer frequency, TF over GST control) |
| CTCTCT | 1.77 fold enrichment (6-mer frequency, TF over GST control) |
| GCCTAC | 1.18 fold enrichment (6-mer frequency, TF over GST control) |
| GCCTCG | 1.41 fold enrichment (6-mer frequency, TF over GST control) |
| AACTAG | 1.06 fold enrichment (6-mer frequency, TF over GST control) |

biological target: T2, ELK1 (Homo sapiens, UniProt P19419 1-428); experiment: as above; conditions: protein: recombinant; tags: N-terminal GST; dsDNA, one strand shown
T2 sequence: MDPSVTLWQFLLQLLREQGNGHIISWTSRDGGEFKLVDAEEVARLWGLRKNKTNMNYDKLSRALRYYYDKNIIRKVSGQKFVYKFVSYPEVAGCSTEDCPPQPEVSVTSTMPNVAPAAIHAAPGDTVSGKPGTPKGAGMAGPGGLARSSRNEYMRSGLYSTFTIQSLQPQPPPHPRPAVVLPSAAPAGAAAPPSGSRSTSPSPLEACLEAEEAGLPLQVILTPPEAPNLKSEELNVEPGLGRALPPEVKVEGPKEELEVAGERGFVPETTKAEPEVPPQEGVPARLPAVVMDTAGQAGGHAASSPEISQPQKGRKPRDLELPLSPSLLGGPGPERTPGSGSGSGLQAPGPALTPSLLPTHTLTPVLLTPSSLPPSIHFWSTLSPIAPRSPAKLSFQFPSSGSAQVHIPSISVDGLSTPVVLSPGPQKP
Procedure, shortened: as §1

| Sequence | binding signal |
| --- | --- |
| TTTTCC | 1.68 fold enrichment (6-mer frequency, TF over GST control) |
| CGATTA | 1.07 fold enrichment (6-mer frequency, TF over GST control) |
| TATTTT | 1.3 fold enrichment (6-mer frequency, TF over GST control) |
| TCCTCG | 1.33 fold enrichment (6-mer frequency, TF over GST control) |
| GTTGCT | 1.26 fold enrichment (6-mer frequency, TF over GST control) |
| TCCGCC | 1.61 fold enrichment (6-mer frequency, TF over GST control) |
| TCTCTG | 1.67 fold enrichment (6-mer frequency, TF over GST control) |
| TTTAAC | 1.16 fold enrichment (6-mer frequency, TF over GST control) |
| ATTGCA | 1.31 fold enrichment (6-mer frequency, TF over GST control) |
| ACGTCT | 1.2 fold enrichment (6-mer frequency, TF over GST control) |
| TCTACT | 1.37 fold enrichment (6-mer frequency, TF over GST control) |
| TCATCC | 1.38 fold enrichment (6-mer frequency, TF over GST control) |
| TATCGA | 1.28 fold enrichment (6-mer frequency, TF over GST control) |
| CTACTC | 1.36 fold enrichment (6-mer frequency, TF over GST control) |
| AATTAC | 1.19 fold enrichment (6-mer frequency, TF over GST control) |
| TCTGGC | 1.26 fold enrichment (6-mer frequency, TF over GST control) |
| CCCGAC | 1.28 fold enrichment (6-mer frequency, TF over GST control) |
| CAAGAT | 1.04 fold enrichment (6-mer frequency, TF over GST control) |
| TTAGCA | 1.19 fold enrichment (6-mer frequency, TF over GST control) |
| CATTTG | 1.32 fold enrichment (6-mer frequency, TF over GST control) |

| Sequence | binding signal |
| --- | --- |
| TCTTCT | 1.29 fold enrichment (6-mer frequency, TF over GST control) |
| AATCCT | 1.31 fold enrichment (6-mer frequency, TF over GST control) |
| CCCCCT | 1.26 fold enrichment (6-mer frequency, TF over GST control) |
| ACATCC | 2.73 fold enrichment (6-mer frequency, TF over GST control) |
| TTTTGT | 1.18 fold enrichment (6-mer frequency, TF over GST control) |
| ACATAA | 1.09 fold enrichment (6-mer frequency, TF over GST control) |
| TTCTCG | 1.43 fold enrichment (6-mer frequency, TF over GST control) |
| AAATCT | 1.21 fold enrichment (6-mer frequency, TF over GST control) |
| TTCTCC | 1.45 fold enrichment (6-mer frequency, TF over GST control) |
| CTTGCG | 1.42 fold enrichment (6-mer frequency, TF over GST control) |
| ACGTTC | 1.45 fold enrichment (6-mer frequency, TF over GST control) |
| AATTAA | 1.2 fold enrichment (6-mer frequency, TF over GST control) |
| GTTCCT | 1.69 fold enrichment (6-mer frequency, TF over GST control) |
| ACTTAT | 1.4 fold enrichment (6-mer frequency, TF over GST control) |
| AATTTA | 1.3 fold enrichment (6-mer frequency, TF over GST control) |
| CACGAT | 1.26 fold enrichment (6-mer frequency, TF over GST control) |
| CTCTCT | 1.78 fold enrichment (6-mer frequency, TF over GST control) |
| GCCTAC | 1.17 fold enrichment (6-mer frequency, TF over GST control) |
| GCCTCG | 1.26 fold enrichment (6-mer frequency, TF over GST control) |
| AACTAG | 1.15 fold enrichment (6-mer frequency, TF over GST control) |

biological target: T3, GABPA (Homo sapiens, UniProt Q06546 1-454); experiment: as above; conditions: protein: recombinant; tags: N-terminal GST; dsDNA, one strand shown
T3 sequence: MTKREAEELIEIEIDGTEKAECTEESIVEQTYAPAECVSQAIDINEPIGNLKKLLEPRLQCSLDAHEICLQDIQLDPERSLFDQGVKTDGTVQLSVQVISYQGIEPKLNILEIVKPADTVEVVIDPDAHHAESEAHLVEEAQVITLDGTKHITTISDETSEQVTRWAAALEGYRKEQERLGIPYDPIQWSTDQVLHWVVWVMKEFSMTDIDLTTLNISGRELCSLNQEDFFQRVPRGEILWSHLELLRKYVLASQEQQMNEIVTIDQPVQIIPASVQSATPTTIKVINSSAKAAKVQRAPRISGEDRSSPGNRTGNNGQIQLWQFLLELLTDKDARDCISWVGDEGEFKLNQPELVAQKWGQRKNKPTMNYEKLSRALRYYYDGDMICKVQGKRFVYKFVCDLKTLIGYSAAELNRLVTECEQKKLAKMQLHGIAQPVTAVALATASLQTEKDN
Procedure, shortened: as §1

| Sequence | binding signal |
| --- | --- |
| TTTTCC | 1.71 fold enrichment (6-mer frequency, TF over GST control) |
| CGATTA | 1.17 fold enrichment (6-mer frequency, TF over GST control) |
| TATTTT | 1.34 fold enrichment (6-mer frequency, TF over GST control) |
| TCCTCG | 1.47 fold enrichment (6-mer frequency, TF over GST control) |
| GTTGCT | 1.25 fold enrichment (6-mer frequency, TF over GST control) |
| TCCGCC | 1.53 fold enrichment (6-mer frequency, TF over GST control) |
| TCTCTG | 1.47 fold enrichment (6-mer frequency, TF over GST control) |
| TTTAAC | 1.08 fold enrichment (6-mer frequency, TF over GST control) |
| ATTGCA | 1.19 fold enrichment (6-mer frequency, TF over GST control) |
| ACGTCT | 1.14 fold enrichment (6-mer frequency, TF over GST control) |
| TCTACT | 1.43 fold enrichment (6-mer frequency, TF over GST control) |
| TCATCC | 1.39 fold enrichment (6-mer frequency, TF over GST control) |
| TATCGA | 1.32 fold enrichment (6-mer frequency, TF over GST control) |
| CTACTC | 1.51 fold enrichment (6-mer frequency, TF over GST control) |
| AATTAC | 1.26 fold enrichment (6-mer frequency, TF over GST control) |
| TCTGGC | 1.29 fold enrichment (6-mer frequency, TF over GST control) |
| CCCGAC | 1.39 fold enrichment (6-mer frequency, TF over GST control) |
| CAAGAT | 1.17 fold enrichment (6-mer frequency, TF over GST control) |
| TTAGCA | 1.16 fold enrichment (6-mer frequency, TF over GST control) |
| CATTTG | 1.28 fold enrichment (6-mer frequency, TF over GST control) |
